# Bioassay records: PubChem BioAssay, National Center for Advancing Translational Sciences (NCATS)
# This is a sample that favours compounds with a hit; in the whole collection about 2.6% have one here.
# CCT modulator: High-Throughput Screening for Modulators of Cytosolic Chaperonin Activity; purified chaperonin ATPase assay, HTRF ADP detection, 30 min; activity change, % (no concentration beside the values), hits read low; 0.3% of 360,000 active; in the data active = activity change below about -30%; also: % is scaled to controls: 0 for no effect and ±100 for the full control effect
#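 Nucleotide hydrolysis assay: TRiC at 20–40 nM final (set by batch activity) with 10 uM ATP, 30 min at 37 °C, in presence of 76 uM compound. Detection by competitive ADP HTRF, 30 min ambient.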
# TCR activator: Activators of T cell receptors: qHTS campaign | 330,000 tested, under 10 active | Potency, µM (doses to about 9.22 µM), without a hit: at the highest dose activation of IL-2 secretion, actives largely listed as activators | primary human leukocytes, anti-CD3, IL-2 HTRF, 48 h; also: % of control where 0% means no effect
#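 Primary human leukocytes incubated 48 hr with anti-CD3 beads plus compound, without co-stimulation. Secreted IL-2 measured by HTRF (europium cryptate/d2 anti-IL-2 pair, 320 nm excitation, 665 nm emission).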
# Nrf2 block: Nrf2 qHTS screen for inhibitors. AID 504444, 2011. Potency, µM (doses to about 46 µM), inactives show top-dose activity change, negative = inhibition, hits mostly inhibitors. 2.1% of 360,000 active. A549 ARE-Fluc reporter, luciferase luminescence, 18-24 h; also: potency is read from the fitted curve at half-maximal effect; % is scaled to controls: 0 for no effect and ±100 for the full control effect; nearly all actives have a fitted effect of over 60% in size
#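 Two sequential reads on A549 ARE_Fluc cells exposed to compound for 18-24 h: a CellTiter-Fluor fluorescence read for viability, then a luciferase luminescence read for Nrf2/ARE activity.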
# AT treatment: qHTS Assay for Identifying a Potential Treatment of Ataxia-Telangiectasia. F2112 A-T fibroblasts, KAP-1 phosphorylation AlphaLISA; neocarzinostatin DNA damage 30 min before lysis. Potency, µM (highest dose often 57.5 µM), for inactives: at the highest dose activation, actives largely listed as activators. 0.19% of 320,000 active; also: potency is read from the fitted curve at half-maximal effect; % of control where 0% means no effect; nearly all actives have a fitted effect of over 45% in size
#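 ATM-like activity read as KAP-1 phosphorylation via AlphaLISA donor/acceptor antibody pairs after lysis and 6 hr at 25C. Cells were ATM-null patient fibroblasts (F2112, hTERT), dosed 60 min, then exposed to the DSB inducer NCS for 30 min.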
# Nrf2 ARE act: qHTS of Nrf2 Activators; AREc32 ARE-luciferase reporter (MCF7-derived line), luminescence, 24 h; Potency, µM (doses to about 46.1 µM), inactives show at the top dose activation, usual class: activators; 0.31% of 410,000 active; AID 624171, 2012; also: potency is read from the fitted curve at half-maximal effect; % of control where 0% means no effect; nearly all actives have a fitted effect of over 65% in size
#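 Each well held 1000 AREc32 cells, which were incubated with compound for 24 hr at 37 deg C after overnight attachment, and ARE reporter activity was quantified by firefly luciferase luminescence.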
# A549 viability: Nrf2 qHTS screen for inhibitors: counterscreen for cytotoxicity | A549 ARE-Fluc cells, CellTiter-Fluor viability, 18-24 h | Potency, µM (titrated, usually from 46 µM), for inactives: at the top dose activity change, negative = cytotoxicity, usual class: inhibitors | 0.16% of 390,000 active | AID 504648, 2011; also: potency is read from the fitted curve at half-maximal effect; % is scaled to controls: 0 for no effect and ±100 for the full control effect
#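 A549 ARE-Fluc cells in 5% FBS OPTI-MEM, 5000 cells/well, rested 2 h then exposed to compounds in concentration-response for 18-24 h at 37 °C. Viability by CellTiter-Fluor fluorescence (Ex 405/Em 525) after 30 min; luciferase luminescence (BugLite, 15 min, RT) read afterwards.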
# Numbers without * were called inactive; ? = inconclusive; · = not tested or not shown; [ ] = another dose, or the depositor's remark. Unless noted, calls follow the shape of the dose curve; as a rule, active = well fitted curve in the direction sought with a large enough effect; inconclusive = small, poorly fitted or top-dose-only effect, or another doubt; inactive = no such curve, though single readings can be large; an effect the other way counts as inactive or inconclusive.
SMILES,CCT modulator,TCR activator,Nrf2 block,AT treatment,Nrf2 ARE act,A549 viability
O=S(=O)(c1cccs1)N1CCN(CCOc2ccc(Cl)cc2)CC1,0,-7%,15µM*,5%,-1%,-24%
Cc1ccc(C)c(OCC(=O)N/N=C/c2c(C)nn(-c3ccccc3)c2Cl)c1,·,·,·,-2%,·,·
CS(=O)(=O)Nc1cccc(C2=NN(C(=O)c3ccccc3)C(c3cccs3)C2)c1 (stereo not given),-2,3%,?,7%,5%,-12%
COc1ccc(N2CCN(C(c3ccc(C)cc3)c3nnnn3C(C)(C)C)CC2)cc1 (stereo not given),·,·,0%,·,·,9%
COc1ccc(Cc2nc(-c3ccc(-n4cccc4)cc3)no2)cc1OC,0,-1%,16µM*,28%,21%,2%
O=C(NCCNc1ccnc2cc(Cl)ccc12)c1ccccc1F,1,-2%,18µM*,0%,4%,-10%
CCOc1cc(NC(=O)c2cccs2)c(OCC)cc1NC(=O)CCC(=O)NCC1CCCO1 (stereo not given),-1,7%,-1%,0%,0%,-2%
Clc1ccc(CN(CC2CCCO2)C(c2cccs2)c2nnnn2C2CCCC2)cc1 (stereo not given),-5,-3%,12µM*,1%,0%,-26%
COc1ccc(C(NC(=O)CN2C(=O)NC3(CCc4ccccc43)C2=O)c2ccc(OC)cc2)cc1 (stereo not given),0,-2%,2%,-3%,0%,-3%
CC(CS(=O)(=O)c1ccc2c(c1)NC(=O)CS2)C(=O)N1CCN(c2cccc(Cl)c2)CC1 (stereo not given),-2,-1%,?,-2%,0%,-1%
Cc1ccc(C2Nc3cc(C)c(C)cc3-n3c(-c4ccccc4)c4c(=O)n(C)c(=O)n(C)c4c32)o1 (stereo not given),·,·,6%,·,-1%,7%
Cc1c(C(=O)O)c(O)cc2c1C(=O)c1c(O)c([C@@H]3O[C@H](CO)[C@@H](O)[C@H](O)[C@H]3O)c(O)c(O)c1C2=O,-5,10%,?,2%,0%,21µM*
N#Cc1ccc(-c2csc(NNC(=O)c3ccccc3)n2)cc1,-4,0%,23µM*,-6%,-1%,-14%
O=c1oc2c(CN3CCCCCC3)c(O)ccc2cc1-c1nc2ccccc2[nH]1,·,·,·,16µM*,·,·
CCc1ccc2[nH]c(=O)c(CN(CCN(C)C)C(=O)Nc3ccccc3OC)cc2c1,-2,-4%,-5%,-2%,0%,3%
COc1ccc(C=C(c2nc3ccccc3s2)c2nc3ccccc3s2)cc1O,-1,7%[46.1 µM],13%,28µM*,?,-13%
c1coc(CNc2nc(-c3cccs3)nc3ccccc23)c1,·,·,?,·,·,1%
Cc1cc(C)n(-c2nc(NC(C)C)nc(NC(C)(C)C)n2)n1,·,·,3%,·,·,-4%
CCCCn1cnc2c(SCc3ccccc3)nc(N)nc21,-1,1%,0%,·,5%,4%
CCCCCCSc1cccc(-c2nc3ccccn3c2NCc2ccccc2)c1,3,1%,-8%,15%,0%,-2%
NCCCCCc1nnc(SCc2ccccc2Cl)o1,-2,-3%,13µM*,4%,-2%,?
CCN(CC)c1ccc(/C=C/c2cc(-c3ccccc3)c3ccccc3n2)cc1,1,0%,0%,11µM*,2%,?
CCOc1ccc(CCN2C(=O)C(=O)N([C@H](CCCN(C)Cc3ccccc3)CNCc3ccccc3)C[C@@H]2C(C)C)cc1,·,·,·,40µM*,·,·
CC(NC(=O)C(NS(=O)(=O)c1cccc2nsnc12)C(C)C)c1ccccc1 (stereo not given),-3,10%,10%,7%,-1%,-2%
COc1ccc(C(=O)NC(=S)NNC(=O)[C@H]2C[C@@H]2c2ccccc2)cc1OC,0,-5%,16µM*,2%,0%,0%
SMILES,CCT modulator,TCR activator,Nrf2 block,AT treatment,Nrf2 ARE act,A549 viability
O=[N+]([O-])c1cccc(S(=O)(=O)Nc2nc3ccccc3nc2Nc2cccc(S(=O)(=O)N3CCCCC3)c2)c1,-3,1%[46.1 µM],?,2%,19%,?
COc1cccc(OC)c1C(=O)Nc1cccc(S(=O)(=O)Nc2ccccc2Cl)c1,-2,5%,?,0%,9%,5%
COc1ccc(Cl)cc1NC(=O)CSC1=Nc2ccccc2C2=NC(CCC(=O)NCc3ccco3)C(=O)N12 (stereo not given),·,·,-27%,·,29%,-18%
CC(Sc1nc(N)cc(=O)[nH]1)C(=O)Nc1sc2c(c1C#N)CCCC2 (stereo not given),-3,-1%,13µM*,-1%,3%,-30%
O=[N+]([O-])c1cc(-c2nc(-c3ccncc3)no2)cc([N+](=O)[O-])c1,-1,-6%[46.1 µM],?,-4%,3%,-2%
N#Cc1c(NC(=O)CSc2nc(N)cc(=O)[nH]2)sc2c1CCCCCC2,-1,-2%,7.3µM*,-2%,0%,-5%
CC(=O)c1ccc(NS(=O)(=O)c2ccc(C)cc2)cc1,-1,2%,-11%,0%,7%,-4%
CCn1c(C)nc([N+](=O)[O-])c1Sc1ccc(F)cc1,2,-2%[46.1 µM],?,3%,?,-9%
O=C1C(=O)c2ccc(-c3ccccc3)cc2-c2ccccc21,1,1%[46.1 µM],21µM*,?,-3%,·
Cc1ccc(S(=O)(=O)N2CCN(c3ccnc(-c4cccs4)n3)CC2)cc1,·,·,15µM*,·,·,-5%
Cn1nnnc1Sc1ncnc2scc(-c3ccc(F)cc3)c12,-3,1%,23µM*,5%,?,?
Cc1cccc(-c2nc(-c3ccncc3)no2)c1,3,-53%,?,-4%,13µM*,2%
CCCCNC(=O)c1cnc2sc(N3CCCCCC3)nn2c1=O,·,·,-1%,·,0%,0%
CCCN1C(=O)/C(=C/c2ccc(N3CCCC3)c(C)c2)NC1=S,-1,1%,21µM*,-9%,4%,-16%
CCOc1nc2c(c(=O)n(C)c(=O)n2C)n1Cc1ccccc1Cl,0,-18%,18µM*,5%,0%,-11%
C(=N\Nc1nc2ccccc2[nH]1)/c1ccc2c(c1)OCCO2,-2,-4%,2.6µM*,-2%,3%,?
CN(C)CCCN(C(=O)COc1ccc(Cl)cc1)c1nc2cc3c(cc2s1)OCCO3,0,3%,-8%,4%,-1%,1%
CCOc1ccc(C(=O)Nc2ccc(NC(=O)c3ccco3)c(Cl)c2)cc1Br,1,-6%,?,5%,0%,?
Cc1cc(NC(=O)c2sc(Nc3cccc(C(F)(F)F)c3)nc2N)no1,-3,2%,16µM*,-3%,3%,?
Clc1ccc(C=Cc2ccccn2)c(Cl)c1,-1,-3%,?,·,?,1%
CCC(C)NC(=O)c1c(C)oc2ncn(CC(C)C)c(=O)c12 (stereo not given),·,·,36%,·,9%,-3%
